This passage reports outcome and AC50 results from PubChem BioAssay (EPA / NIEHS).

In experiment [1] the target is rat Mineralocorticoid Receptor (MR), Nr3c2 (gene 25672) (UniProt P22199). Nature of the experiment: NVS_NR_rMR: NovaScreen (NVS) Nuclear Receptor Binding Assay for rat Mineralocorticoid Receptor (MR) (AID 2283355). In a few lines:
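Cell-free radioligand binding to MR in adrenalectomized rat brain supernatant, scintillation counted 24 h after dosing. Loss of signal versus DMSO baseline marks displacement. Primary screen in duplicate at 25 uM; actives retested as concentration series.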

Experiment [2] deals with Nuclear receptor subfamily 1 group I member 2 (Homo sapiens) (UniProt O75469). The experiment can be described thus: NVS_NR_hPXR: NovaScreen (NVS) Nuclear Receptor Binding Assay for human Pregnane X Receptor (PXR) (AID 2283365).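 Also: a drop in FRET signal versus DMSO baseline means the compound binds.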 In a few lines:
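Binding was measured by time-resolved fluorescence resonance energy transfer after a 2 h exposure of extracted human PXR protein without cells. Compounds were first tested at 25 uM in duplicate, with concentration series for actives; DMSO defined baseline.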

Experiment [3] concerns the target rat Androgen Receptor (AR), Ar (gene 24208) (UniProt P15207). Nature of the experiment: NVS_NR_rAR: NovaScreen (NVS) Nuclear Receptor Binding Assay for rat Androgen Receptor (AR) (AID 2283366). In a few lines:
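Cell-free radioligand binding on extracts of prostate from testosterone-pretreated rats, read by filter-based scintillation counting 18 h after dosing. Loss of bound signal fitted positively versus DMSO; primary screen in duplicate at 25 uM, actives followed up in concentration series.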

Experiment [4] concerns guinea pig Dopamine Transporter (DAT), gene 100714898. The experiment can be described thus: NVS_TR_gDAT: NovaScreen (NVS) Transporter Assay for guinea pig Dopamine Transporter (DAT) (AID 2283369).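 Also: active compounds lower bound radioligand signal relative to DMSO.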 In a few lines:
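Test chemicals were incubated 2 h with guinea pig striatal membranes and a radioligand; bound label was separated by filtration and counted. Screening ran at 25 uM, followed by concentration-response testing to a 50 uM maximum.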

Experiment [5] concerns the target guinea pig Sigma Receptor, Non-selective Binding, SIGMAR1 (gene 100135589) (UniProt Q60492). The experiment can be described thus: NVS_OR_gSIGMA_NonSelective: NovaScreen (NVS) Nuclear Receptor Binding Assay for guinea pig Sigma Receptor, Non-selective Binding (AID 2283367). In a few lines:
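Guinea pig brain membranes, cell-free radioligand binding; read 1 h after dosing by filter-based scintillation counting. Loss of signal vs DMSO baseline taken as displacement. Primary screen single concentration 25 uM in duplicate; actives retested in concentration series.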

Experiment [6] addresses human Adenosine Transporter (Adot), SLC29A1 (gene 2030) (UniProt Q99808). The experiment can be described thus: NVS_TR_hAdoT: NovaScreen (NVS) Transporter Assay for human Adenosine Transporter (Adot) (AID 2283368). In a few lines:
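U937-derived membranes, cell-free radioligand binding, filter scintillation 1 h after dosing. 25 uM duplicate screen; hits (e.g. 30% inhibition) run in concentration-response up to 50 uM; loss of signal versus DMSO.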

The test system of experiment [7] is rat Norepinephrine Transporter (NET), gene 83511. The experiment can be described thus: NVS_TR_rNET: NovaScreen (NVS) Transporter Assay for rat Norepinephrine Transporter (NET) (AID 2283373). The method, boiled down:
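Rat forebrain membranes; radioligand binding measured by filter-based scintillation counting 1 hour after dosing. Loss of specific binding versus DMSO baseline scored; primary screen in duplicate at 25 uM, actives followed up in concentration series.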

For experiment [8], the target named is Norway rat Vesicular Monoamine Transporter (VMAT2), neurotransmitter transporter, Slc18a2 (gene 25549) (UniProt Q01827). Nature of the experiment: NVS_TR_rVMAT2: NovaScreen (NVS) Transporter Assay for Norway rat Vesicular Monoamine Transporter (VMAT2), neurotransmitter transporter (AID 2283376).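 Also: actives lower the bound radioligand signal below the DMSO level.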 In a few lines:
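Rat forebrain tissue preparation used in a cell-free radioligand binding format; displacement read by filter-based scintillation counting 1 hour after dosing. Primary screen in duplicate at 25 uM, actives then run in concentration series; loss of signal versus DMSO baseline.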

Experiment [9] addresses human Peroxisome Proliferator-activated Receptor alpha (PPARa), PPARA (gene 5465) (UniProt Q07869). Nature of the experiment: NVS_NR_hPPARa: NovaScreen (NVS) Nuclear Receptor Binding Assay for human Peroxisome Proliferator-activated Receptor alpha (PPARa) (AID 2283359).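 Also: activity means loss of TR-FRET signal versus DMSO baseline.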 The method, boiled down:
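Cell-free binding assay with extracted human protein, read by TR-FRET 1 h after chemical dosing. Loss of signal relative to DMSO baseline indicates binding. Primary screen used duplicate single concentration (25 uM); actives followed up in concentration series.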

Experiment [10] deals with Retinoic acid receptor alpha (Homo sapiens) (UniProt P10276). Nature of the experiment: NVS_NR_hRARa_Agonist: NovaScreen (NVS) Nuclear Receptor Binding Assay for human Retinoic Acid Alpha Receptor Agonism (RAR) (AID 2283361). In a few lines: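 Cell-free TR-FRET binding read-out with extracted human RARα protein, read 2 h after compound addition. Gain of signal scored against DMSO baseline. Primary screen at a single 25 uM in duplicate; actives then retested in concentration series.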
Chain of Retinoic acid receptor alpha (Homo sapiens) (P10276 whole entry, looked up): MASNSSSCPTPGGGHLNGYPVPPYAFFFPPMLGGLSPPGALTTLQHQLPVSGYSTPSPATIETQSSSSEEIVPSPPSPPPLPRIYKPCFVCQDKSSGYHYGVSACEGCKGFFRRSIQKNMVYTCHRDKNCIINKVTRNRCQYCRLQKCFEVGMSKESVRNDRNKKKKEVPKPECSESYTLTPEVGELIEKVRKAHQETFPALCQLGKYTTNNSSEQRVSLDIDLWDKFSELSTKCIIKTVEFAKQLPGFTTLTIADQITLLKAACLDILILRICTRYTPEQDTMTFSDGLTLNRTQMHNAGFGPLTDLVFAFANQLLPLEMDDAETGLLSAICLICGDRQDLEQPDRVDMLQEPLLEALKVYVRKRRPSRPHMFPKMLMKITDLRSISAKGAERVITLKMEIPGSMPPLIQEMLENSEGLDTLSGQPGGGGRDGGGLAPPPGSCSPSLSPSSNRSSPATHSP

In experiment [11] the target is rat Serotonin Transporter (SERT), Slc6a4 (gene 25553) (UniProt P31652). The experiment can be described thus: NVS_TR_rSERT: NovaScreen (NVS) Transporter Assay for rat Serotonin Transporter (SERT) (AID 2283375). The method, boiled down:
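Steps: rat forebrain membranes dosed with chemical (25 uM duplicate primary; concentration series for actives); 1 h incubation; labelled ligand bound, filtered, counted by scintillation. Activity scored as signal loss vs DMSO.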

Inconclusive results are not listed. A structure can be active in one record and inactive in another. Calls of active or inactive are those of the source. The calls were made as follows: active = hit-call score of the fitted dose curve at least 0.9, where 1 is the maximum; inconclusive = response in the unintended direction; inactive = score below 0.9.

Chain of human Adenosine Transporter (Adot), SLC29A1 (gene 2030) (Q99808 whole entry, looked up): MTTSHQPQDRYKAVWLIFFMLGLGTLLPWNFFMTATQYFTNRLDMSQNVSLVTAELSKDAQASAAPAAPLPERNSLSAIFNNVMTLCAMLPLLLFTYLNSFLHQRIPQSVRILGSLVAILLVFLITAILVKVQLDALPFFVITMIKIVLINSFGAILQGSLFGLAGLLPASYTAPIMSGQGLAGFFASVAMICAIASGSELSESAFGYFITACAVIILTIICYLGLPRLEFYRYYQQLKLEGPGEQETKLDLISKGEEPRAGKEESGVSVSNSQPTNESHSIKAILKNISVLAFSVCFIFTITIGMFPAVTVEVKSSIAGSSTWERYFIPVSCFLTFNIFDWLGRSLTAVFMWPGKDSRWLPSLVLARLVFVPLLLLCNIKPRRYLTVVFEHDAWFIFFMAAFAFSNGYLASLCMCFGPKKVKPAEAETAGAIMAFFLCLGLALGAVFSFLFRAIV
Chain of Nuclear receptor subfamily 1 group I member 2 (Homo sapiens) (O75469 whole entry, looked up): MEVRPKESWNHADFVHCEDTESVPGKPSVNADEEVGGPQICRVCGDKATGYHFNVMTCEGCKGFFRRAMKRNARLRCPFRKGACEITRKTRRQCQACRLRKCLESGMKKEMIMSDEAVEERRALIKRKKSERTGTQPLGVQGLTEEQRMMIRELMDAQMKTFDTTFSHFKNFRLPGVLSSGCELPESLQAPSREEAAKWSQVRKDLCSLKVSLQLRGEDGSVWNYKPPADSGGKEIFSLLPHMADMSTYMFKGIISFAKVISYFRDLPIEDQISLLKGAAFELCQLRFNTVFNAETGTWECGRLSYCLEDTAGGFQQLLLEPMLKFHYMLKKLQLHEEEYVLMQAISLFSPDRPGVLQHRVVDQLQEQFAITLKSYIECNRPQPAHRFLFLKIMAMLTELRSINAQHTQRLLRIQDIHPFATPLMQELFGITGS
Chain of rat Androgen Receptor (AR), Ar (gene 24208) (P15207 whole entry, looked up): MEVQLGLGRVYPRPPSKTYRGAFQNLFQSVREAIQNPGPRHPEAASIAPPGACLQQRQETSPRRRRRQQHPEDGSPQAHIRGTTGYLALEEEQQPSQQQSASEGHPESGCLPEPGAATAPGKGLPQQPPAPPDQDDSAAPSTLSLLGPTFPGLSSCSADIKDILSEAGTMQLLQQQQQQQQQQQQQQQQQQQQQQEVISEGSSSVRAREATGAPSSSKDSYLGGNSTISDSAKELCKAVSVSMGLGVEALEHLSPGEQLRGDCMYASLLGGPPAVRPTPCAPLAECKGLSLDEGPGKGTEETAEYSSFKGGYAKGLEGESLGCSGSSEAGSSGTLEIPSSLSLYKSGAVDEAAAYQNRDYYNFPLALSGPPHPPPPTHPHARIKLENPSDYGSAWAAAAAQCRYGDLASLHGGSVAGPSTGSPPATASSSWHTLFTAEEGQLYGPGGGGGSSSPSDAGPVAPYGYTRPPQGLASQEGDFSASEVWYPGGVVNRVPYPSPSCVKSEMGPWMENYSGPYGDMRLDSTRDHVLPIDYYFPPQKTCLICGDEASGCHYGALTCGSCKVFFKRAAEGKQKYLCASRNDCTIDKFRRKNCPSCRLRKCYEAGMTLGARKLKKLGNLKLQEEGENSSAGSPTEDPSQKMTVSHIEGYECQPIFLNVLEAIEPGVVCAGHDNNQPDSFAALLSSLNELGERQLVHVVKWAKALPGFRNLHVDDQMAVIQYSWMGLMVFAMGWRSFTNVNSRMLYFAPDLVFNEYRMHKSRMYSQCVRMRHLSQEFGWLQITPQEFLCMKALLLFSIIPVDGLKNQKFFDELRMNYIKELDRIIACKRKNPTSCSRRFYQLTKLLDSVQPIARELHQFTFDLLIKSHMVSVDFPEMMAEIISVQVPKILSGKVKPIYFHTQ
Chain of rat Serotonin Transporter (SERT), Slc6a4 (gene 25553) (P31652 whole entry, looked up): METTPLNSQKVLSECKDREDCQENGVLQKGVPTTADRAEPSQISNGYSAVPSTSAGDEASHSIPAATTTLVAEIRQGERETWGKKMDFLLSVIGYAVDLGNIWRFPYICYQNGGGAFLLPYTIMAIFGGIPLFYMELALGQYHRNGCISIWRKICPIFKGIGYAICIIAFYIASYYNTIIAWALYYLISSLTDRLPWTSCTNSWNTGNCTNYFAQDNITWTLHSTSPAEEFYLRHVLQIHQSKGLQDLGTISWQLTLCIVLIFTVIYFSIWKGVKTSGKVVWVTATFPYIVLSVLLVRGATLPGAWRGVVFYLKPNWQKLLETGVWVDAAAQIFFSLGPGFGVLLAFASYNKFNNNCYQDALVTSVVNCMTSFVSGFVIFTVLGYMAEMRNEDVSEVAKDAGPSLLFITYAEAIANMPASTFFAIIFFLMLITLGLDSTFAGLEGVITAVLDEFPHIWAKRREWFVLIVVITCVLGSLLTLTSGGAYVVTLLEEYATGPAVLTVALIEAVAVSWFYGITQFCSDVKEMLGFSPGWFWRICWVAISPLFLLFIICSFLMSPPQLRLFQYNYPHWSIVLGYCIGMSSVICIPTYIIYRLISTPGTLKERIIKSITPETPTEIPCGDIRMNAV
Chain of guinea pig Sigma Receptor, Non-selective Binding, SIGMAR1 (gene 100135589) (Q60492 whole entry, looked up): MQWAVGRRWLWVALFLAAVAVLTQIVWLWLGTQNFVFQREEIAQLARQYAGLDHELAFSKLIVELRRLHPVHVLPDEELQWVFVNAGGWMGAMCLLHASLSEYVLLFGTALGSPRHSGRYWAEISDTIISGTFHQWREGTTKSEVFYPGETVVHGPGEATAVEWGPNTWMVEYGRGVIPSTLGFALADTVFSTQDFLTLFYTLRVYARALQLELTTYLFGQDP
Chain of Norway rat Vesicular Monoamine Transporter (VMAT2), neurotransmitter transporter, Slc18a2 (gene 25549) (Q01827 whole entry, looked up): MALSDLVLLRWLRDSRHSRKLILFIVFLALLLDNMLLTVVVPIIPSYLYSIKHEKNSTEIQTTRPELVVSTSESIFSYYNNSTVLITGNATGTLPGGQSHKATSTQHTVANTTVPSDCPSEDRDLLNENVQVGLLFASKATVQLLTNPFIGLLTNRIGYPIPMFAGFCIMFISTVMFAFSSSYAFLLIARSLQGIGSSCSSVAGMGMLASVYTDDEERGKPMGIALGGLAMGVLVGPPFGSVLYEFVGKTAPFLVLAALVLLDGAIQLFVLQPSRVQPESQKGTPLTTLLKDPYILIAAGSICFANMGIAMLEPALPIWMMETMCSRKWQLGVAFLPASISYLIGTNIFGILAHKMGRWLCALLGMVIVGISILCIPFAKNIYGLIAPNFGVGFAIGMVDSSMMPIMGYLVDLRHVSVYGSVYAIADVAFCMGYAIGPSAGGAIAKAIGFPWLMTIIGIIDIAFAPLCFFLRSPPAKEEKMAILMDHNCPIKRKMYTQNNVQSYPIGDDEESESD
Chain of rat Mineralocorticoid Receptor (MR), Nr3c2 (gene 25672) (P22199 whole entry, looked up): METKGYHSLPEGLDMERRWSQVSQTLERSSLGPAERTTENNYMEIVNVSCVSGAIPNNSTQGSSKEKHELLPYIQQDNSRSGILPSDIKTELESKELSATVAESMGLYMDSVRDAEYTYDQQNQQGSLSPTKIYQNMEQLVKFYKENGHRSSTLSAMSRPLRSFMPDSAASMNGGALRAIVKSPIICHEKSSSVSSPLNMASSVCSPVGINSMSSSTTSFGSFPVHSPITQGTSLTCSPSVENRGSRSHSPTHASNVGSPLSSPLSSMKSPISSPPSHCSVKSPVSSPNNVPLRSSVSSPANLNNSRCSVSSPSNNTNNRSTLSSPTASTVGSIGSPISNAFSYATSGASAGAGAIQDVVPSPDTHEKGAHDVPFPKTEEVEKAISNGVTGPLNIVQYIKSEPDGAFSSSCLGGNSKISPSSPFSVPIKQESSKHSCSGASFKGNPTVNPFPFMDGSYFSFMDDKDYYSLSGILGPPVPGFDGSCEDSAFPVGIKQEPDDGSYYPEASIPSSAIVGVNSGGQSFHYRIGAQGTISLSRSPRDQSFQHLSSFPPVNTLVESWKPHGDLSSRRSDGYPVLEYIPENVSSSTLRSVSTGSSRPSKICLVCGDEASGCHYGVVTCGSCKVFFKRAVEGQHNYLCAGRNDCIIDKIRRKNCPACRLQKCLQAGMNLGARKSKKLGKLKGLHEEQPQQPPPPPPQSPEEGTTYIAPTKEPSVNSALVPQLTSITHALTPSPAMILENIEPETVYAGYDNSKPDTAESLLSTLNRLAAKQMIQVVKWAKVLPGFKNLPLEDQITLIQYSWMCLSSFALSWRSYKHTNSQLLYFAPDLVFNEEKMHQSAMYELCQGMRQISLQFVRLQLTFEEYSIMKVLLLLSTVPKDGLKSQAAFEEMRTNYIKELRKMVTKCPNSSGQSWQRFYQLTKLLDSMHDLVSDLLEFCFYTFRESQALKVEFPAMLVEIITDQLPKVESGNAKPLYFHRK

With `CCOP(=S)(OCC)Oc1ccc([N+](=O)[O-])cc1`, the molecule was classed as inactive in experiment [1].

For `CC(C)N(C(=O)SCC(Cl)=C(Cl)Cl)C(C)C`, the molecule was called inactive in [2].

Turning to `CC(C1CC1)C(O)(Cn1cncn1)c1ccc(Cl)cc1` (stereo not given), in experiment [2], the outcome was inactive.

As to `CNC(=O)ON=C(SC)C(=O)N(C)C`, the outcome in [3] was inactive.

Turning to `CCCCOC(=O)c1ccccc1C(=O)O`, the molecule was classed as inactive in experiment [3] and in experiment [4].

Turning to `CCc1cccc(C)c1N(C(=O)CCl)C(C)COC` (stereo not given), in experiment [5], the call was inactive.

Regarding `CCOC(=O)CC(SP(=O)(OC)OC)C(=O)OCC` (stereo not given), the call in [5] was inactive.

Broadly, the AC50 is the midpoint of the concentration-response curve, whichever way the signal moves. For the molecule `COc1ccc(C(=CC(=O)N2CCOCC2)c2ccc(Cl)cc2)cc1OC`, the AC50 in [6] was 9.48 µM (active).

Turning to `Nc1c(Cl)cc([N+](=O)[O-])cc1Cl`, the result in experiment [4] was inactive.

Regarding `Cc1cc(C2CC2)nc(Nc2ccccc2)n1`, in experiment [7], the AC50 is 5.69 µM (active). Besides, the molecule was classed as inactive in [8].

As to `CSc1nc(NC(C)C)nc(NC(C)C)n1`, the call in [8] was inactive.

As for `CN(C)[C@@H]1C(=O)C(C(N)=O)=C(O)[C@@]2(O)C(=O)C3=C(O)c4c(O)cccc4[C@@](C)(O)[C@H]3[C@H](O)[C@@H]12`, the AC50 in experiment [9] was 14.1 µM (active); in experiment [2] it was 2.08 µM (active). Besides, the call in [2] was inactive.

As to `CCOC(=O)COc1cc(-c2nn(C)c(OC(F)F)c2Cl)c(F)cc1Cl`, the molecule was classed as inactive in [10].

With `O=[N+]([O-])c1cc(C(F)(F)F)c(Cl)c([N+](=O)[O-])c1Nc1ncc(C(F)(F)F)cc1Cl`, in experiment [10], the molecule was classed as inactive.

With `CC[C@H](C)[C@H]1O[C@]2(C=C[C@@H]1C)C[C@@H]1C[C@@H](C/C=C(\C)[C@@H](O[C@H]3C[C@H](OC)[C@@H](O[C@H]4C[C@H](OC)[C@@H](NC)[C@H](C)O4)[C@H](C)O3)[C@@H](C)/C=C/C=C3\CO[C@@H]4[C@H](O)C(C)=C[C@@H](C(=O)O1)[C@]34O)O2`, the AC50 in [2] is 6.81 µM (active). Further, the outcome in experiment [7] was inactive.

`CC(C)=CC1C(C(=O)OCN2C(=O)C3=C(CCCC3)C2=O)C1(C)C` (stereo not given): the AC50 in experiment [6] was 25 µM (active). In addition, in [11], the outcome was inactive.

Consider `CCCOCC(=Nc1ccc(Cl)cc1C(F)(F)F)n1ccnc1`, for which the AC50 in experiment [6] is 25 µM (active). The molecule was called inactive in experiment [11].

Turning to `CCC(=O)Nc1ccc(Cl)c(Cl)c1`, the AC50 in experiment [7] was 4.96 µM (active).
